SMILES strings stand for the structures. Inconclusive results are not listed. Active and inactive are the calls of the source. How the source made its calls, unless noted: active means hit-call score of the fitted dose curve at least 0.9, where 1 is the maximum; inactive means score below 0.9.

Test [1] concerns Thyroperoxidase (TPO), gene 54314. The test can be described thus: CCTE_Simmons_AUR_rTPO: CCTE's Amplex UltraRed Assay for Thyroperoxidase (TPO) Inhibition, Simmons Lab (AID 2283662; active means hit-call score of the fitted dose curve at least 0.9, where 1 is the maximum;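 further: potency for loss of signal meaning inhibition of peroxidase activity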). In short, it runs like this:
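Endpoint is decreased Amplex UltraRed fluorescence after a 30-min, 37C reaction of rat thyroid microsomes with 300 uM H2O2. Eight test concentrations (5 nM–87.5 uM final) in 0.5% DMSO, three biological replicates each.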

In test [2] the test system is Brachyury (BRA) Protein Expression, Deisenroth Lab, TBXT (gene 6862). The test can be described thus: CCTE_Deisenroth_DEVTOX-GLR_legacy_Bra: (Legacy) CCTE's DevTox GLR-Endo Assay Evaluation of Brachyury (BRA) Protein Expression, Deisenroth Lab (AID 2284329). The essentials: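 RUES2-GLR human pluripotent cells differentiated 48 h with two 24-h-interval chemical exposures (1 nM - 200 uM, 10 points); fixed, nuclear-stained, imaged. Bra+ cell percentage (intensity 5x BMAD above pluripotent control median) fitted relative to 0.2% DMSO.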

The nature of test [3]: CCTE_Deisenroth_DEVTOX-GLR_legacy_CellCount: (Legacy) Viability Assessment in CCTE's DevTox GLR-Endo Assay, Deisenroth Lab (AID 2284331). The following applies: actives raise or lower the signal. The essentials:
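Seed RUES2-GLR 24 h; differentiate 48 h, dosing at 0 and 24 h; fix, stain nuclei; image 5 fields/well; count nuclei. Conc. 1 nM - 200 uM, single technical replicate, n=4 experiments; bidirectional fit vs 0.2% DMSO.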

For test [4], the system named is SRY-box transcription factor 17 (SOX17) Protein Expression, Deisenroth Lab, SOX17 (gene 64321). In words: CCTE_Deisenroth_DEVTOX-GLR_legacy_Sox17: (Legacy) CCTE's DevTox GLR-Endo Assay Evaluation of SRY-box transcription factor 17 (SOX17) Protein Expression, Deisenroth Lab (AID 2284341). The following applies: actives raise or lower the signal. The essentials:
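Using the RUES2-GLR line, compounds are tested as 10-point series during 48-h defined-media differentiation. Sox17 reporter fluorescence per cell determines positivity; endpoint is percentage positive, analysed bidirectionally versus DMSO baseline.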

The subject of test [5] is SRY-box transcription factor 2 (SOX2) Protein Expression, Deisenroth Lab, SOX2 (gene 6657). In words: CCTE_Deisenroth_DEVTOX-GLR_legacy_Sox2: (Legacy) CCTE's DevTox GLR-Endo Assay Evaluation of SRY-box transcription factor 2 (SOX2) Protein Expression, Deisenroth Lab (AID 2284346). The essentials: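 RUES2-GLR human pluripotent cells seeded 24 h, then differentiated 48 h in defined media with two chemical doses 24 h apart (10-point, 1 nM–200 uM). Fixed, nuclear-stained, imaged; % Sox2+ cells (>5x BMAD over endoderm control median), DMSO-subtracted, fitted upward.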

The test system is the same in test [6]. In words: CCTE_Deisenroth_DEVTOX-GLR_Endo_SOX2: CCTE's DevTox GLR-Endo Assay Evaluation of SRY-box transcription factor 2 (SOX2) Protein Expression, Deisenroth Lab (AID 2284412; active means hit-call score of the fitted dose curve at least 0.9, where 1 is the maximum). The essentials:
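RUES2-GLR human pluripotent cells were seeded 24 h, then differentiated 48 h with two chemical exposures 24 h apart. Cells were fixed, nuclei stained and imaged by high-content microscopy. Endpoint is %SOX2+ cells over cell count, minus 0.2% DMSO control; 10-point series 1 nM–200 uM.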

Test [7] has as its system SRY-box transcription factor 17 (SOX17) Protein Expression, Deisenroth Lab, SOX17 (gene 64321). In words: CCTE_Deisenroth_DEVTOX-GLR_Endo_SOX17: CCTE's DevTox GLR-Endo Assay Evaluation of SRY-box transcription factor 17 (SOX17) Protein Expression, Deisenroth Lab (AID 2284413). The essentials:
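Endpoint: % change in SOX17+ fraction (SOX17+ cells / cell count) vs 0.2% DMSO solvent control. RUES2-GLR reporter cells, 48 h endoderm differentiation, two doses at 24 h intervals, high-content fluorescence imaging, 5 fields/well.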

The subject of test [8] is Brachyury (BRA) Protein Expression, TBXT (gene 6862). In words: CCTE_Deisenroth_DEVTOX-GLR_Endo_BRA: CCTE's DevTox GLR-Endo Assay Evaluation of Brachyury (BRA) Protein Expression, Deisenroth Lab (AID 2284417). The essentials:
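Percent BRA+ (mesoderm) RUES2-GLR cells after 48 h differentiation with two exposures, 1 nM - 200 uM; 0.2% DMSO control subtracted.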

Test [9] can be described thus: CCTE_Deisenroth_DEVTOX-GLR_Endo_CellCount: Viability Assessment in CCTE's DevTox GLR-Endo Assay, Deisenroth Lab (AID 2284420). The essentials: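 Viability in differentiating RUES2-GLR cultures is scored by fluorescent nuclear counts after 48 h and two 24-hourly chemical treatments, as percent change from the 0.2% DMSO control.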
The subject of test [10] is SRY-box transcription factor 17 (SOX17) Protein Expression, Deisenroth Lab, SOX17 (gene 64321). The test can be described thus: CCTE_Deisenroth_DEVTOX-GLR_Pluri_SOX17: CCTE's DevTox GLR-Pluri Assay Evaluation of SRY-box transcription factor 17 (SOX17) Protein Expression, Deisenroth Lab (AID 2284427; active means hit-call score of the fitted dose curve at least 0.9, where 1 is the maximum). In short, it runs like this:
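Seed cells 24 h; differentiate 48 h, dosing at 0 and 24 h (1 nM - 200 uM); fix, stain nuclei, image 5 fields per well; count SOX17+ cells over total cells and subtract 0.2% DMSO control.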

For test [11], the system named is SRY-box transcription factor 2 (SOX2) Protein Expression, Deisenroth Lab, SOX2 (gene 6657). In words: CCTE_Deisenroth_DEVTOX-GLR_Pluri_SOX2: CCTE's DevTox GLR-Pluri Assay Evaluation of SRY-box transcription factor 2 (SOX2) Protein Expression, Deisenroth Lab (AID 2284428). In short, it runs like this:
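SOX2 expression frequency is scored in a human pluripotent reporter line, RUES2-GLR, exposed to chemicals twice over 48 h. Imaging-based SOX2+ cell percentage is normalized as change versus 0.2% DMSO.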

The subject of test [12] is Brachyury (BRA) Protein Expression, Deisenroth Lab, TBXT (gene 6862). In words: CCTE_Deisenroth_DEVTOX-GLR_Pluri_BRA: CCTE's DevTox GLR-Pluri Assay Evaluation of Brachyury (BRA) Protein Expression, Deisenroth Lab (AID 2284429; active means hit-call score of the fitted dose curve at least 0.9, where 1 is the maximum). The essentials:
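Human pluripotent RUES2-GLR cells, seeded 24 h, were differentiated 48 h in defined media with two chemical doses at 24-h intervals (10-point, 1 nM - 200 uM). Readout: percent BRA+ cells by fluorescent reporter imaging, minus 0.2% DMSO control.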

The nature of test [13]: CCTE_Deisenroth_DEVTOX-GLR_Pluri_CellCount: Viability Assessment in CCTE's DevTox GLR-Pluri Assay Evaluation of Total Cell Counts, Deisenroth Lab (AID 2284430). In short, it runs like this: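 RUES2-GLR human pluripotent cells, seeded 24 h, then differentiated 48 h with two chemical exposures 24 h apart; 10-point series 1 nM - 200 uM. Fixed, nuclear-stained, imaged (5 fields/well); nuclei count as % change vs 0.2% DMSO.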

The target in test [14] is PGR (gene 5241) (UniProt P06401). In words: TOX21_PR_BLA_Followup_Agonist_ratio: Tox21 HEK293 Progesterone Receptor (PR) Agonism Beta-lactamase Follow-Up Assay, Ratio (AID 2283933; active means hit-call score of the fitted dose curve at least 0.9, where 1 is the maximum). In short, it runs like this:
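Agonist-mode follow-up in HEK293T cells carrying a UAS-driven beta-lactamase reporter, grown in 2% charcoal-stripped serum. Compounds act for 16 hr; activity is the ch2/ch1 cleavage ratio, with same-well CellTiter-Glo viability run in parallel.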

The target is the same in test [15]. In words: TOX21_PR_LUC_Followup_Agonist: Tox21 HEK293 Progesterone Receptor (PR) Agonism Luciferase Follow-Up Assay (AID 2283937). The essentials:
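Agonist mode: reporter cells carrying PR-A and luciferase are treated 16 h with test compounds at 37C. Luciferase induction is measured by luminescence and fitted upward against DMSO.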

A short description of test [16]: TOX21_PR_LUC_Followup_Agonist_viability: Viability Assessment in the Tox21 HEK293 Progesterone Receptor (PR) Agonism Luciferase Follow-Up Assay (AID 2283941; active means hit-call score of the fitted dose curve at least 0.9, where 1 is the maximum;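 further: loss of signal means cytotoxicity so actives lower viability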). The essentials:
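Luminescent ATP quantitation (CellTiter-Glo) serves as the read-out; a drop flags cytotoxic compounds. Cells are HEK293-PR-A-luc grown in 10% charcoal-stripped FBS, plated 3,000/well, and exposed to compound for 16 h.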

Test [17] addresses Thyroid hormone receptor alpha (Rattus norvegicus) + Thyroid hormone receptor beta (Rattus norvegicus) (UniProt P18113+P63059). In words: TOX21_TR_LUC_GH3_Agonist_Followup: Tox21 GH3 Thyroid Hormone Receptor Agonism Luciferase Follow-Up Assay (AID 2283939; active means hit-call score of the fitted dose curve at least 0.9, where 1 is the maximum). In short, it runs like this:
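Rat GH3 cells (1,500/well) in serum-free assay medium, treated with 15-point series, 92 uM to 5 nM final, for 24 h at 37C. Luciferase via ONE-Glo luminescence; gain of signal fitted against DMSO, T3 positive control.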

The next test deals with THRA (gene 7067) (UniProt P10827). In words: TOX21_TRA_COA_Agonist_Followup_ratio: Tox21 Thyroid Hormone Receptor alpha Agonism through Coactivator Recruitment Follow-Up Assay, Ratio (AID 2283948). The essentials:
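First, compound was incubated with 2.5 nM GST-TRα LBD in 0.10% BSA. Next, 200 nM fluorescein-SRC-2 and 2 nM Tb-anti-GST antibody were added. Finally, the 520:495 nm ratio was normalized to DMSO and T3 controls.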

Another test has as its target THRB (gene 7068) (UniProt P10828). The test can be described thus: TOX21_TRB_COA_Agonist_Followup_ratio: Tox21 Thyroid Hormone Receptor beta Agonism through Coactivator Recruitment Follow-Up Assay, Ratio (AID 2283963). The essentials:
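Agonism is measured as coactivator recruitment in a purified-protein TR-FRET format, using GST-TRβ LBD at 5.0 nM, fluorescein-SRC-2 peptide at 200 nM and Tb-labeled anti-GST antibody at 2 nM. Values are 520:495 nm ratios relative to DMSO (0%) and T3 (100%).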

Test [18] can be described thus: CCTE_Shafer_MEA_dev_inter_network_spike_interval_mean: CCTE's Neural Network Formation Assay for Mean Inter-network Spike Interval, Shafer Lab (AID 2284047). The essentials: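 Compound was given at plating to primary rat cortical neurons and renewed with full medium changes on DIV 5 and 9. Extracellular activity was recorded on days 5, 7, 9, 12; AUC values were fitted for loss relative to DMSO control.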

Sequence of PGR (gene 5241) (P06401 whole entry, looked up): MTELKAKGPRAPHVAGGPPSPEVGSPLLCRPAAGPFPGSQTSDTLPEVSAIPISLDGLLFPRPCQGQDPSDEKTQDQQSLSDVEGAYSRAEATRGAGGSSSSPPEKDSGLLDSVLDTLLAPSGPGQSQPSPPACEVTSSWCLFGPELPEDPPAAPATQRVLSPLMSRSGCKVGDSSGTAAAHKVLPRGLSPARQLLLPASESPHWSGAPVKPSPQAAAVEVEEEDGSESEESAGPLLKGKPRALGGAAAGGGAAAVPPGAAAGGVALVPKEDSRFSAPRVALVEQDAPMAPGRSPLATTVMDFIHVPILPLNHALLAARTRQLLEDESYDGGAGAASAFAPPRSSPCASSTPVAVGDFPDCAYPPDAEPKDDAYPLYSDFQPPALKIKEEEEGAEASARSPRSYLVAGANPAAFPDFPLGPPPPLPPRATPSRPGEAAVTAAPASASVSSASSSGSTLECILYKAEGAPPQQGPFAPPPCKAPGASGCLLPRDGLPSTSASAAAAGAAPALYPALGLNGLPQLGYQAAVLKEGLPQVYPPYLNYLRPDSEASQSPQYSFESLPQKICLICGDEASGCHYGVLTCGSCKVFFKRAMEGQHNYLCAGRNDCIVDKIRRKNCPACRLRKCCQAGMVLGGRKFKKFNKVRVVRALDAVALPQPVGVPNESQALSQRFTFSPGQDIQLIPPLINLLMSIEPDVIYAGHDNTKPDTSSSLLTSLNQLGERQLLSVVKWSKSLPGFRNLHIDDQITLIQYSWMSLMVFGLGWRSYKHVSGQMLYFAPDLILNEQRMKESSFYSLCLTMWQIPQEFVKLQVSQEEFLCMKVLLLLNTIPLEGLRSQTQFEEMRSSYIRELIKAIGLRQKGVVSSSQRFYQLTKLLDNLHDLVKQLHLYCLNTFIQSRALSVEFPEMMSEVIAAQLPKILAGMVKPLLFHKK
Sequence of Thyroid hormone receptor alpha (Rattus norvegicus) + Thyroid hormone receptor beta (Rattus norvegicus) (P63059 whole entry, looked up): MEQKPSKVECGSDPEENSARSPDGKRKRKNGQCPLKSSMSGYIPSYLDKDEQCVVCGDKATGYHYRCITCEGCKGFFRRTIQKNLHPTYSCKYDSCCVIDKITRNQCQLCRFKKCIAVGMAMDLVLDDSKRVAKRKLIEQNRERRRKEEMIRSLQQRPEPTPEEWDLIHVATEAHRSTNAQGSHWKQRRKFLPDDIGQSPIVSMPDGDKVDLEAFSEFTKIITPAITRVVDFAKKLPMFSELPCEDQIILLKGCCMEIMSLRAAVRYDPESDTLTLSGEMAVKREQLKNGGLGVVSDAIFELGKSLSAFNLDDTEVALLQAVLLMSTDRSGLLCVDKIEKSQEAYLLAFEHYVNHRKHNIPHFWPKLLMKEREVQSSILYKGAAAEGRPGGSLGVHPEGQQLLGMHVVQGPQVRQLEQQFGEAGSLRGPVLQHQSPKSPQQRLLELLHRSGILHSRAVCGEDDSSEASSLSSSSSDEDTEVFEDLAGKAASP
Sequence of Thyroid hormone receptor alpha (Rattus norvegicus) + Thyroid hormone receptor beta (Rattus norvegicus) (P18113 whole entry, looked up): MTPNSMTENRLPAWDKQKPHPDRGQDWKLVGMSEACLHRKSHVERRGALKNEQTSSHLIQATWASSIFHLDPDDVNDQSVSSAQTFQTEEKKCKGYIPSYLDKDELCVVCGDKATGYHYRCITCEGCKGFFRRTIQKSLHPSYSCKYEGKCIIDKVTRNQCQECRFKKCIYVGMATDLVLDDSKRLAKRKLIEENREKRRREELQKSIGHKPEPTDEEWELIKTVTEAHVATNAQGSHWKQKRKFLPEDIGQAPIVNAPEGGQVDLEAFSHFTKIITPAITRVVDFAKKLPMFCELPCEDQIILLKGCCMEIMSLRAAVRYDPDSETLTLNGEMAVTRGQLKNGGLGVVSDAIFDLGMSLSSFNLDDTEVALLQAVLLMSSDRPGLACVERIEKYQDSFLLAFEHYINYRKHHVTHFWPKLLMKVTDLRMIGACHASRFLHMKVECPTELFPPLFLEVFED
Sequence of THRB (gene 7068) (P10828 whole entry, looked up, the tested form may be a part): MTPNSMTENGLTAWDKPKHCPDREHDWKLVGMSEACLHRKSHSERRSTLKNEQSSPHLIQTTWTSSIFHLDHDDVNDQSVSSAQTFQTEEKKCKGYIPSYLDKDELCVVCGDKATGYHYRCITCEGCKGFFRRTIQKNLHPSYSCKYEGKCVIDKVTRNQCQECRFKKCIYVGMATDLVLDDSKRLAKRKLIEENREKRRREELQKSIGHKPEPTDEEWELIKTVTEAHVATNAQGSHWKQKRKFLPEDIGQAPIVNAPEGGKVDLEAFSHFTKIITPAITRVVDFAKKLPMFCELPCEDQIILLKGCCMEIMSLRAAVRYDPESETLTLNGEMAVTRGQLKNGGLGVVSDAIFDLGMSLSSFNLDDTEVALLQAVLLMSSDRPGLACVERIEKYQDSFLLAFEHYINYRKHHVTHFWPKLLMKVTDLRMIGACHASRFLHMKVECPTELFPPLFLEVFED
Sequence of THRA (gene 7067) (P10827 whole entry, looked up, the tested form may be a part): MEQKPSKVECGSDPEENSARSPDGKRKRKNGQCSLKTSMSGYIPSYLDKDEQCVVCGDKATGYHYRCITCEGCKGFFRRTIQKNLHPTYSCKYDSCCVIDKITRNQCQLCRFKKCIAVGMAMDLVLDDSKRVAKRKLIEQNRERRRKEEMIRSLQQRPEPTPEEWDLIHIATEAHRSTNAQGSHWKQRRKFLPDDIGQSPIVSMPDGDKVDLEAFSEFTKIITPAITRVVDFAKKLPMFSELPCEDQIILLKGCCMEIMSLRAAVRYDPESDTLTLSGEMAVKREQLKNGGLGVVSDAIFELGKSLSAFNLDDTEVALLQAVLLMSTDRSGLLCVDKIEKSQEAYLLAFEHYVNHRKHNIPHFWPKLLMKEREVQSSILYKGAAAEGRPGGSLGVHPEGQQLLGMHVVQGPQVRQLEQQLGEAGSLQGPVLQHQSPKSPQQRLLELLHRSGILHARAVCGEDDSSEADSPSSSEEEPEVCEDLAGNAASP

What is called AC50 is the concentration at which the activity in the assay is half-maximal. Regarding `CCN(CC)CCNC(=O)c1c(C)[nH]c(/C=C2\C(=O)Nc3ccc(F)cc32)c1C`, the AC50 was 8.81 µM (active) in [1]; 6.88 µM (active) in [2]; 1.63 µM (active) in test [3]; 0.623 µM (active) in test [4]; 0.621 µM (active) in test [5]; 2.5 µM (active) in [6]. Besides, the AC50 in test [7] was 0.616 µM (active); in [8] it was 0.826 µM (active); in test [9], 1.62 µM (active); in [10] it was 1.46 µM (active); in test [11], 0.432 µM (active); in test [12], 0.264 µM (active). Moreover, the half-maximal activity concentration (AC50) in [13] was 1.23 µM (active).

Turning to `CC(C)C[C@H](NC(=O)[C@H](CCc1ccccc1)NC(=O)CN1CCOCC1)C(=O)N[C@@H](Cc1ccccc1)C(=O)N[C@@H](CC(C)C)C(=O)[C@@]1(C)CO1`, the result with PGR (gene 5241) [14] and with PGR (gene 5241) [15] was inactive.

For `C=C1C(CCl)(CCl)C2(Cl)C(Cl)C(Cl)C1(Cl)C2(Cl)Cl` (configuration not stated), in the test with PGR (gene 5241) [14], the outcome was inactive. For the same compound, in the test with PGR (gene 5241) [15], the AC50 was 8.97 µM (active).

`C#C[C@]1(O)CC[C@H]2[C@@H]3CCc4cc(OC5CCCC5)ccc4[C@H]3CC[C@@]21C`: the call in test [16] was inactive.

As for `COc1cc(C)c(/C=C/C(C)=C/C=C/C(C)=C/C(=O)O)c(C)c1C`, the AC50 in test [17] was 0.767 µM (active). Further, the result in the test with THRA (gene 7067) and in the test with THRB (gene 7068) was inactive.

As to `O=C(Nc1ccc(Cl)c(Cl)c1)C1CC1`, the outcome (with PGR (gene 5241) [14]; with PGR (gene 5241) [15]; in [16]) was inactive.

On to `CC(C)C[C@H](NC(=O)[C@H](Cc1ccccc1)NC(=O)c1cnccn1)B(O)O`, for which the outcome (with PGR (gene 5241) [14]; in the test with PGR (gene 5241) [15]; in test [16]) was inactive.

Turning to `Cc1c(N(C)CS(=O)(=O)O)c(=O)n(-c2ccccc2)n1C`, the AC50 in test [1] was 8.64 µM (active).

Regarding `Cc1nc2sccn2c(=O)c1CCN1CCC(=C(c2ccc(F)cc2)c2ccc(F)cc2)CC1`, the AC50 is 9.28 µM (active) in test [3]; 11 µM (active) in test [4]; 8.41 µM (active) in test [5]; 20.4 µM (active) in [6]; 11 µM (active) in test [7]; 17.7 µM (active) in [8]. For the same compound, the AC50 is 9.15 µM (active) in [9], 16.9 µM (active) in test [11], 24.1 µM (active) in test [12] and 9.92 µM (active) in [13]. Also, the compound was classed as inactive in test [10].

Regarding `CC1(C)S[C@@H]2[C@H](NC(=O)[C@H](N)c3ccc(O)cc3)C(=O)N2[C@H]1C(=O)O`, in [18], the compound was classed as inactive.

As to `CNC(=O)c1cc(Oc2ccc(NC(=O)Nc3ccc(Cl)c(C(F)(F)F)c3)cc2)ccn1`, the AC50 was 0.815 µM (active) in test [2]; 1.11 µM (active) in test [3]; 0.609 µM (active) in [4]; 1.5 µM (active) in test [5]; 1.45 µM (active) in [6]; 0.604 µM (active) in [7]. Moreover, the AC50 in [8] was 4.31 µM (active); in test [9], 1.08 µM (active); in test [10], 20.9 µM (active); in [11], 29.3 µM (active); in test [12] it was 1.3 µM (active); in test [13], 184 µM (active).
